Sensor-assay potency score (higher = more potent) data for 24 sequences are collected here from the OligoGym collection.
Note: reference of the scale not given here.

The first assay concerns the target ZNF263. The assay is described as follows: pooled miR-30 sensor sort-seq; sequence = guide strand. As to conditions: shRNA.
Turning to TTGAAGCTCGGTGACTCTCGTG, the sensor-assay potency score (higher = more potent) was -0.044.

With TTTCAGTGCAGTCCACACCCAT, the sensor-assay potency score (higher = more potent) was -0.797.

In the case of TAAGGTAAACTGGACAGTCAGG, the sensor-assay potency score (higher = more potent) is -0.825.

TTATCAGACACCTACTTCCTCT returned a sensor-assay potency score (higher = more potent) of -0.271.

In the case of TACACAGTCTTTCAGCTGCATG, the sensor-assay potency score (higher = more potent) was -1.42.

As to TTTTATGCCAATCCTCTGCTGC, the sensor-assay potency score (higher = more potent) amounted to 0.0855.

For TGAAGCTCGGTGACTCTCGTGC, the sensor-assay potency score (higher = more potent) was determined as 0.166.

In turn, TTCAGTGCAGTCCACACCCATA had a sensor-assay potency score (higher = more potent) of -1.37.

Regarding TTATAGGGTCTCTCTCCCGTAT, the sensor-assay potency score (higher = more potent) is -0.848.

The sequence TTTGGCTGCAGTTCCTTCGGTC came in with a sensor-assay potency score (higher = more potent) of 0.0507.

The next assay concerns the target ZNF300. The description is as above. As to conditions: shRNA.
TTAGTCTTAACATCTAATGCTT displayed a sensor-assay potency score (higher = more potent) of -0.171.

For the sequence TAAAACAAGGTCTGACTTCTGA, the sensor-assay potency score (higher = more potent) was -0.123.

Regarding TTACTGAATCTGATCAACCTAT, the sensor-assay potency score (higher = more potent) is -0.267.

The sequence TTCCACATTCAGAACAATCATA returned a sensor-assay potency score (higher = more potent) of -0.99.

On to TTTTTTTCTTGAATTGCTCTTA, for which the sensor-assay potency score (higher = more potent) amounted to 0.496.

TGAGTTGTGACTTCTTAGCAAA yielded a sensor-assay potency score (higher = more potent) of -1.22.

ATGAGTTCTGTCTTCCTGCTGA came in with a sensor-assay potency score (higher = more potent) of 0.161.

TTGCTCTTATAACAACTCGGTA returned a sensor-assay potency score (higher = more potent) of -1.42.

TAGTCTTAACATCTAATGCTTC had a sensor-assay potency score (higher = more potent) of -0.419.

For the sequence TTCTGTATGCTTAACTTGCTGT, the sensor-assay potency score (higher = more potent) is -0.0649.

The target of the next assay is ZNF322A. The assay is described as above. As to conditions: shRNA.
TTTTTCACCAATGTGTACTGTC displayed a sensor-assay potency score (higher = more potent) of 0.583.

Take TATGAGTCAACTAACTATGAGA: the sensor-assay potency score (higher = more potent) is -0.783.

Take TTCACCAATGTGTACTGTCTGA: the sensor-assay potency score (higher = more potent) is -0.693.

In the case of TAAGACAGGAGCTTCTACCAAA, the sensor-assay potency score (higher = more potent) was -0.88.
